Assay results: the supplement of paper PMC12494721
Where a name gives a salt, the structure may show the parent alone.

Test system: Klebsiella aerogenes DSM 30053
Assay: fold change of Cadaverine concentration vs plate DMSO controls (fold change (ratio)); higher = more amine produced, active = hit call of the paper (significant change in both replicates, either direction)
Details: incubation time: 27 h, anaerobic, 37 °C
How it was run: (§1)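 Anaerobic mGAM cultures of four gut bacterial strains were grown at 37 °C for 27 h in 80 µL wells, starting at OD 0.1 before 1:1 dilution. Compounds were at 20 µM final (sweeteners 50 µM). Whole cultures were extracted with cold acetonitrile/methanol containing 0.1% formic acid and centrifuged. Amines were quantified by LC–triple-quadrupole MS (dynamic MRM) against external calibration curves and drift-corrected within batch. Each value is the fold change versus plate DMSO controls, averaged over 2 biological replicates.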

Structure (SMILES)	fold change of Cadaverine concentration
Nc1ncn(C2OC(CO)C(O)C2O)c(=O)n1 (configuration not stated) [Azacytidine-5] (20 µM)	0.985 (inactive)
COc1cc(Cc2cnc(N)nc2N)cc(OC)c1OC [Trimethoprim] (20 µM)	1 (inactive)
Cc1ccc(NC(=O)c2ccc(CN3CCN(C)CC3)cc2)cc1Nc1nccc(-c2cccnc2)n1 [Imatinib] (20 µM)	1.04 (inactive)
C[C@H]1[C@H](NC(=O)/C(=N\OC(C)(C)C(=O)O)c2csc(N)n2)C(=O)N1S(=O)(=O)O [Aztreonam] (20 µM)	1.06 (inactive)
Nc1nc2c(ncn2COCCO)c(=O)[nH]1 [Acyclovir] (20 µM)	1.05 (inactive)
CC(C)/N=c1\cc2n(-c3ccc(Cl)cc3)c3ccccc3nc-2cc1Nc1ccc(Cl)cc1 [Clofazimine] (20 µM)	1.03 (inactive)
Cc1nnc(SCC2=C(C(=O)O)N3C(=O)[C@@H](NC(=O)Cn4cnnn4)[C@H]3SC2)s1 [Cefazolin sodium salt] (20 µM)	1.05 (inactive)
C[C@H](CS)C(=O)N1CCC[C@H]1C(=O)O [Captopril] (20 µM)	1 (inactive)
CN1[C@@H]2CC[C@H]1CC(OC(=O)C(O)c1ccccc1)C2 (mixture of isomers) [(R,S) Homatropine hydrobromide] (20 µM)	1.02 (inactive)
Cc1cnc(NC(=O)C2=C(O)c3ccccc3S(=O)(=O)N2C)s1 [Meloxicam] (20 µM)	0.996 (inactive)
CC(C)Cc1ccc([C@H](C)C(=O)O)cc1 [(S,+) Ibuprofen] (20 µM)	1.04 (inactive)
COc1c(N2C[C@@H]3CCCN[C@@H]3C2)c(F)cc2c(=O)c(C(=O)O)cn(C3CC3)c12 [Moxifloxacin] (20 µM)	0.982 (inactive)
CCN(CC)CCNC(=O)c1ccc(N)cc1 [Procainamide hydrochloride] (20 µM)	1.04 (inactive)
Clc1ccccc1CN1CCc2sccc2C1 [Ticlopidine hydrochloride] (20 µM)	0.98 (inactive)
CCC(C)C(C(=O)OCC[N+](C)(CC)CC)c1ccccc1 (configuration not stated) [Valethamate bromide] (20 µM)	1 (inactive)
O=C(O)[C@H]1/C(=C/CO)O[C@@H]2CC(=O)N21 [Clavulanate potassium salt] (20 µM)	0.998 (inactive)
CC(C)(C)CC(C)(C)c1ccc(OCCOCC[N+](C)(C)Cc2ccccc2)cc1 [Benzethonium chloride] (20 µM)	0.988 (inactive)
CO/N=C(\C(=O)N[C@@H]1C(=O)N2C(C(=O)O)=C(C[N+]3(C)CCCC3)CS[C@H]12)c1csc(N)n1 [Cefepime hydrochloride] (20 µM)	1.11 (inactive)

Test system: Ruminococcus gnavus DSM 108212
Assay: fold change of 2-Phenylethylamine concentration vs plate DMSO controls (fold change (ratio)); higher = more amine produced, active = hit call of the paper (significant change in both replicates, either direction)
Details: incubation time: 27 h, anaerobic, 37 °C
How it was run: as §1

Structure (SMILES)	fold change of 2-Phenylethylamine concentration
CN(CCOc1ccc(NS(C)(=O)=O)cc1)CCc1ccc(NS(C)(=O)=O)cc1 [Dofetilide] (20 µM)	0.998 (inactive)
COc1cc2nc(N3CCN(C(=O)c4ccco4)CC3)nc(N)c2cc1OC [Prazosin hydrochloride] (20 µM)	0.939 (inactive)
CCc1c2c(nc3ccc(OC(=O)N4CCC(N5CCCCC5)CC4)cc13)-c1cc3c(c(=O)n1C2)COC(=O)[C@]3(O)CC [Irinotecan hydrochloride trihydrate] (20 µM)	0.89 (inactive)
O=C(O)CCNC(=O)c1ccccc1 [Betamipron] (20 µM)	0.956 (inactive)
Cc1cc(C(C)(C)CC(C)(C)C)ccc1OCCOCC[N+](C)(C)Cc1ccccc1 [Methyl benzethonium chloride] (20 µM)	0.803 (inactive)
CCN1CCN(C(=O)N[C@@H](C(=O)N[C@@H]2C(=O)N3C(C(=O)O)=C(CSc4nnnn4C)CS[C@H]23)c2ccc(O)cc2)C(=O)C1=O [Cefoperazone dihydrate] (20 µM)	0.0394 (active)
CN(C)CCCN1c2ccccc2CCc2ccccc21 [Imipramine hydrochloride] (20 µM)	0.963 (inactive)
CCOC(=O)C1=C(C)NC(C)=C(C(=O)OC)C1c1cccc(Cl)c1Cl (configuration not stated) [Felodipine] (20 µM)	0.903 (inactive)
CCOC(=O)C1=C(COCCN)NC(C)=C(C(=O)OC)C1c1ccccc1Cl (configuration not stated) [Amlodipine] (20 µM)	0.918 (inactive)
O=C(O)c1cn(C2CC2)c2cc(N3CCNCC3)c(F)cc2c1=O [Ciprofloxacin hydrochloride monohydrate] (20 µM)	0.863 (inactive)
Nc1ccn([C@@H]2CS[C@H](CO)O2)c(=O)n1 [Lamivudine] (20 µM)	1.02 (inactive)
COc1ccc(CCN(C)CCCC(C#N)(c2ccc(OC)c(OC)c2)C(C)C)cc1OC (configuration not stated) [Verapamil hydrochloride] (20 µM)	0.95 (inactive)
CC[C@]12CCCN3CCc4c(n(c5ccccc45)[C@@](O)(C(=O)OC)C1)[C@@H]32 [Vincamine] (20 µM)	0.942 (inactive)
Cc1noc(NS(=O)(=O)c2ccc(N)cc2)c1C [Sulfisoxazole] (20 µM)	1 (inactive)
O=C1CN(/N=C/c2ccc([N+](=O)[O-])o2)C(=O)N1 [Nitrofurantoin] (20 µM)	0.923 (inactive)
C=C[C@H]1CN2CC[C@H]1C[C@@H]2[C@@H](O)c1ccnc2ccc(OC)cc12 [Quinidine hydrochloride monohydrate] (20 µM)	1 (inactive)
O=C1C(CC[S+]([O-])c2ccccc2)C(=O)N(c2ccccc2)N1c1ccccc1 (configuration not stated) [Sulfinpyrazone] (20 µM)	0.887 (inactive)
CCCCCCCCNC(C)C(O)c1ccc(SC(C)C)cc1 (configuration not stated) [Suloctidil] (20 µM)	0.785 (active)
CC(=O)Nc1ccc(O)cc1 [Acetaminophen] (20 µM)	1.12 (inactive)
CC(C)(c1cc(Br)c(O)c(Br)c1)c1cc(Br)c(O)c(Br)c1 (20 µM)	0.404 (inactive)

Structure (SMILES)	fold change of 2-Phenylethylamine concentration
CCn1cc(C(=O)O)c(=O)c2cc(F)c(N3CCN(C)CC3)cc21 [Pefloxacin] (20 µM)	0.91 (inactive)
Nc1ncn(C2OC(CO)C(O)C2O)c(=O)n1 (configuration not stated) [Azacytidine-5] (20 µM)	0.935 (inactive)
COc1cc(Cc2cnc(N)nc2N)cc(OC)c1OC [Trimethoprim] (20 µM)	0.84 (inactive)
Cc1ccc(NC(=O)c2ccc(CN3CCN(C)CC3)cc2)cc1Nc1nccc(-c2cccnc2)n1 [Imatinib] (20 µM)	1.08 (inactive)
C[C@H]1[C@H](NC(=O)/C(=N\OC(C)(C)C(=O)O)c2csc(N)n2)C(=O)N1S(=O)(=O)O [Aztreonam] (20 µM)	1.04 (inactive)
Nc1nc2c(ncn2COCCO)c(=O)[nH]1 [Acyclovir] (20 µM)	1.15 (inactive)
CC(C)/N=c1\cc2n(-c3ccc(Cl)cc3)c3ccccc3nc-2cc1Nc1ccc(Cl)cc1 [Clofazimine] (20 µM)	0.727 (active)
Cc1nnc(SCC2=C(C(=O)O)N3C(=O)[C@@H](NC(=O)Cn4cnnn4)[C@H]3SC2)s1 [Cefazolin sodium salt] (20 µM)	0.0761 (active)
C[C@H](CS)C(=O)N1CCC[C@H]1C(=O)O [Captopril] (20 µM)	1.04 (inactive)
CN1[C@@H]2CC[C@H]1CC(OC(=O)C(O)c1ccccc1)C2 (mixture of isomers) [(R,S) Homatropine hydrobromide] (20 µM)	1.01 (inactive)
Cc1cnc(NC(=O)C2=C(O)c3ccccc3S(=O)(=O)N2C)s1 [Meloxicam] (20 µM)	1.03 (inactive)
CC(C)Cc1ccc([C@H](C)C(=O)O)cc1 [(S,+) Ibuprofen] (20 µM)	1.11 (inactive)
COc1c(N2C[C@@H]3CCCN[C@@H]3C2)c(F)cc2c(=O)c(C(=O)O)cn(C3CC3)c12 [Moxifloxacin] (20 µM)	0.215 (active)
CCN(CC)CCNC(=O)c1ccc(N)cc1 [Procainamide hydrochloride] (20 µM)	1.05 (inactive)
Clc1ccccc1CN1CCc2sccc2C1 [Ticlopidine hydrochloride] (20 µM)	0.977 (inactive)
CCC(C)C(C(=O)OCC[N+](C)(CC)CC)c1ccccc1 (configuration not stated) [Valethamate bromide] (20 µM)	0.963 (inactive)
O=C(O)[C@H]1/C(=C/CO)O[C@@H]2CC(=O)N21 [Clavulanate potassium salt] (20 µM)	1.02 (inactive)
CC(C)(C)CC(C)(C)c1ccc(OCCOCC[N+](C)(C)Cc2ccccc2)cc1 [Benzethonium chloride] (20 µM)	0.895 (inactive)
CO/N=C(\C(=O)N[C@@H]1C(=O)N2C(C(=O)O)=C(C[N+]3(C)CCCC3)CS[C@H]12)c1csc(N)n1 [Cefepime hydrochloride] (20 µM)	0.0523 (active)
